# NTMT1 inhibitor = inhibitors of human N-terminal methyltransferase NTMT1 | Q9BV86 | NTMT1 MTase-Glo SAH luminescence, purified enzyme | Potency, µM (doses to about 114 µM), inactives show at the highest dose activity change, negative = inhibition, usual class: inhibitors | 59,000 compounds, 2.5% hits;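 note: plate controls were DMSO vehicle for no effect and no enzyme for full effect; nearly all actives have a fitted effect of over 65% in size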
# Target sequence (Q9BV86 whole entry, looked up): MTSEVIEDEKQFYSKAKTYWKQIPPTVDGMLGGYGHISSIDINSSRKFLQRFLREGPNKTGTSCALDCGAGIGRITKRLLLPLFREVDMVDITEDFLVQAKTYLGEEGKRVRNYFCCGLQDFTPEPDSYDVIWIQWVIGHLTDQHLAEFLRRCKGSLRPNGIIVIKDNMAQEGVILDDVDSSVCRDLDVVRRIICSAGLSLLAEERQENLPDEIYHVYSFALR
# HTT-AS act = activates huntingtin-antisense promoter activity; Potency, µM (titrated, usually from 57.5 µM), inactives show at the highest dose activity change, positive = activation, most hits filed as activators; HEK293 HTT-AS promoter firefly luciferase reporter, 24 h; response scale: percent change from vehicle, -100% = no light; 48,000 compounds, 0.24% hits; note: nearly all actives have a fitted effect of over 55% in size
#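 Luminescence was read after Dual-Glo reagent and a 10 min room-temperature incubation. Values were normalized to vehicle (0% activity) and zero RLU (-100% activity). Reporter HEK293 cells had been exposed to compounds (up to 57.5 uM final) for 24 h.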
# HTT prom inh = inhibits huntingtin promoter activity. HEK293 HTT promoter firefly luciferase reporter, 24 h. Potency, µM (highest dose often 57.5 µM), inactives show top-dose activity change, negative = inhibition, most hits filed as inhibitors. 48,000 compounds, 0.93% hits; note: nearly all actives have a fitted effect of over 50% in size
#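 Quantitative HTS used concentration series of up to 57.5 uM final on HEK293 luciferase reporter cells, 24 h at 37 degrees C. Readout was Dual-Glo firefly luminescence.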
# * = called active by the depositor; u = inconclusive; x = no result shown; ! = repeats disagree; [ ] = remark or other dose. Compounds with a hit are over-represented: about 2.4% of the library has one in this group of screens. Calls come from the whole dose curve; as a rule, active = well fitted curve in the direction sought with a large enough effect; inconclusive = small, poorly fitted or top-dose-only effect, or another doubt; inactive = no such curve, though single readings can be large; an effect the other way counts as inactive or inconclusive. Potency is the fitted concentration of half-maximal effect.
SMILES,NTMT1 inhibitor,HTT-AS act,HTT prom inh
O=C(c1noc2c1CCCCC2)N1CCN(c2cccc(C(F)(F)F)c2)CC1,1%,-39%,u
Cc1oc(-c2ccc(C(=O)Nc3cccc(C(F)(F)F)c3)cc2)nc1CSc1ccccc1,13%,-89%,1.8µM*
CC(=O)c1cccc(NC(=O)CN2C=NS(=O)(=O)c3ccc(C)cc32)c1,4%,-7%,9%
O=C(NO)c1cnc(NC2(c3cccc(F)c3)CCCCC2)nc1,16%,x,x
COc1cccc(-n2cc(C(=O)Nc3ccccc3C(N)=O)c3ccccc3c2=O)c1,89µM*,-20%,-3%
Cc1cn2c(n1)Cc1ccc(Cl)cc1C(c1ccc(N)cc1)=N2,-14%[57.5 µM],x,x
CC(C)C[C@H](CC(=O)NO)C(=O)N[C@H](C(=O)N[C@@H](C)C(=O)NCCN)C(C)(C)C,7%[12.6 µM],x,x
CCOc1ccccc1Nc1sc(C(=O)c2ccccc2)c(N)c1C(=O)Nc1ccc(F)cc1,4%,-8%,u
COC(=O)c1c(-c2ccccc2)no[n+]1[O-],-4%,x,x
NC1CCC(Nc2nc(Nc3ccc(C(=O)N4CCCCC4)cc3)c3ncn(-c4cccc(F)c4)c3n2)CC1 (stereo not given),40µM*,u,4%
O=C(Nc1ccc2nc(SCC(=O)N3CCOCC3)sc2c1)c1cccc(F)c1,0%,-14%,-22%
Cc1cc(C)cc(C(=O)NOCCCCCC(=O)NO)c1,-9%[57.5 µM],x,x
O=C(Cn1c(=O)n(Cc2ccc(F)cc2)c(=O)c2sc3ccccc3c21)NCc1ccccc1Cl,89µM*,-1%,-8%
COc1ccc(CNC(=O)c2nc(Cn3nc(C)c(Br)c3C)no2)cc1OC,89µM*,-44%,-40%
CCOc1ccc(CNC(=O)c2ccc(Sc3ccc(Cl)cc3)c(NC(C)=O)c2)cc1OC,89µM*,-34%,u
CCc1nn(C(C)C(=O)N2CCN(c3ccccc3)CC2)c(=O)c2cc3occc3n12 (stereo not given),-20%,-31%,-29%
Oc1cc(O)cc(/C=C/c2ccc(O)c(O)c2)c1,35µM*,x,x
CC(=O)c1ccc(N2CCN(C(=O)c3ccc4c(c3)CC(=O)N4)CC2)cc1,-3%,x,x
CC(C)c1ccc(C2CC(=O)Nc3cc4c(cc32)OCCO4)cc1 (stereo not given),2%,-43%,u
CCCNC(=O)c1ccc2c(c1)sc1nc(-c3ccc(C)cc3)cn12,14%,u,4%
COc1cc(CNC(=O)c2cc3n(n2)CCCN(Cc2ccc(C)cc2)C3=O)cc(OC)c1OC,16%,-16%,u
Cc1cc(C)c2sc(N3CCN(C(=O)c4ccc(N(C)C)cc4)CC3)nc2c1,3%,-21%,0%
CCCOc1ccccc1C(=O)Nc1ccc(-c2nc3ccc(C)cc3s2)cc1,7%,2.2µM*,-15%
CN(C(=O)c1cn2c(-c3ccc(C(F)(F)F)cc3)cnc2cn1)c1ccc(C#N)cc1,-9%,x,x
COc1cccc(C2c3c(ncn(-c4ccccc4C#N)c3=N)Oc3ccc4ccccc4c32)c1 (stereo not given),79µM*,x,x
SMILES,NTMT1 inhibitor,HTT-AS act,HTT prom inh
Cc1ccccc1CNC(=O)c1ccc2c(c1)c(C)c(C)n2C,1%,1%,2%
CC1=C(C(=O)n2ccc3ccccc32)C(c2ccccc2Br)N=C(Nc2nc3ccccc3o2)N1 (stereo not given),38%,x,x
CCC(CC)C(=O)NCCc1nc2ccccc2n1CCOc1ccc(C)cc1,8%[57.5 µM],x,x
CCCCC(=O)Oc1ccc2oc(-c3ccc(OC)cc3)cc(=O)c2c1,15%,2µM*,89%
COc1ccc(C(=O)/C=C/c2cn(CC(O)CN3CCCCCC3)c3ccccc23)cc1OC (stereo not given),45µM*,-26%,-20%
CCCCCCCC(=O)[O-].CCCCCCCC(=O)[O-].[Zn+2],20µM*,-1%,6%
CCc1ccc(CN(C(=O)c2cc3ccccc3oc2=O)C2CCS(=O)(=O)C2)cc1 (stereo not given),-1%,3.5µM*,54%
O=C(Nc1ccc(C(F)(F)F)cc1)c1cc(S(=O)(=O)N2CCCc3ccccc32)ccc1F,3%,-74%,u
NC(=O)C1CCN(c2ncc(Br)s2)CC1,40µM*,x,x
Cc1ccc2onc(CNC(=O)N3CCN(c4cccc(C(F)(F)F)c4)CC3)c2c1,16%,-19%,u
COc1ccc(-c2ccc(NC(=O)c3cccs3)cn2)cc1,2%,x,x
O=C(Nc1ccc2nc(SCC(=O)N3CCCC3)sc2c1)c1cccc(F)c1,89µM*,-18%,-7%
CC(C)Oc1ccc(-c2cnc3c(-c4ccnc5ccccc45)cnn3c2)cc1,5%[57.5 µM],x,x
CC(C)(O)[C@H]1CC[C@@](C)([C@H]2[C@@H](O)C[C@@]3(C)[C@@H]4C[C@H](O[C@@H]5O[C@H](CO)[C@@H](O)[C@H](O)[C@H]5O)[C@H]5C(C)(C)[C@@H](O[C@@H]6OC[C@@H](O)[C@H](O)[C@H]6O)CC[C@@]56C[C@@]46CC[C@]23C)O1,-15%,x,x
O=C(NCCc1ccccc1)c1ccc(CSc2nc3cccnc3n2Cc2ccccc2F)cc1,-18%,-6%,-23%
N#CN1CCC(NS(=O)(=O)c2ccc(F)cc2)C1 (stereo not given),13%,x,x
Cc1cccc(N2CCN(S(=O)(=O)c3ccc4c(c3)C(C(C)C)C(=O)N4)CC2)c1C (stereo not given),-1%,-86%,13µM*
Cc1cc(C)cc(Oc2ccc(CNC(=O)[C@H](C)N)cc2C)c1,1%,x,x
COCCOc1ccc2c(c1)ncn2-c1ccc2cccc(N3CCC(N)CC3)c2n1,35µM*!,-3%,u
O=C(Nc1ccc(S(=O)(=O)Nc2nccs2)cc1)c1ccnc2ccccc12,7%,x,x
CC(=O)c1ccc(N2CCN(C(=O)c3ccc4c(c3)CCC(=O)N4)CC2)cc1,10%,x,x
Cc1cc(N[S+](=O)([O-])c2cc3c(cc2Cl)CCC(=O)N3)ccc1Cl,10%,x,x
O=C(O)c1ccc(O)c2ncc(N3CCCC3)cc12,2%,x,x
O=C(/C=C/c1ccc(O)cc1)OC[C@H]1O[C@@H](OC(=O)/C=C/c2ccccc2)[C@H](O)[C@@H](O)[C@@H]1O,-10%[29.8 µM],x,x
c1cncc(-c2ccc(CNc3nc(N4CCCC4)nc4ccccc34)cc2)c1,40µM*,x,x
COc1ccc(C(=O)Nc2ccc(N3CCN(c4ccccc4)CC3)c(C(=O)O)c2)cc1,18%,24%,-16%
CC1CC1C(=O)Nc1ccc([S+](=O)([O-])Nc2nccs2)cc1 (stereo not given),-25%[57.5 µM],x,x
CCOC(=O)C1CCN(C(=O)C(C)(C)NC(=O)Nc2ccc3sccc3c2)CC1,5%[57.5 µM],x,x
Cc1cccc(-c2ccc3ncnc(NCc4cc(C)cs4)c3c2)c1,-2%,x,x
CCCCOC(=O)NS(=O)(=O)c1sc(CC(C)C)cc1-c1ccc(Cn2ccnc2)cc1,5%[57.5 µM],x,x

# Compound activity deposited in PubChem BioAssay by National Center for Advancing Translational Sciences (NCATS).
